Screening data from PubChem BioAssay.
The list is not random: actives were taken first. Their share in the collection is about 9.3%.
FMDV antiviral: High Throughput Screening for Foot and Mouth Disease Virus Antivirals; 410,000 tested, 1.2% active; Potency, µM (series often up to 57.9 µM), most hits filed as inhibitors; FMDV antiviral cell-based qHTS; calls by dose curve; tested in HEK293T cells; further: read-out not given here; nearly all actives have a fitted effect of over 45% in size
HCMV inh: qHTS Assay for inhibitors of the human cytomegalovirus (HCMV); HFF cells, HCMV-luciferase reporter, 72 h; active compounds read low; 410,000 tested, 4.5% active; activity change, negative = inhibition, % at 57.5 µM; AID 1259415, 2018; in the data active means activity change below about -60%; inconclusive means no clear call, values can overlap the other calls; inactive means above about -39%
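Two-dose cell screen: HFF monolayers treated with compounds and infected with luciferase-expressing HCMV at 1 PFU/cell, 72 h at 37C, then lysed for luciferase measurement.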
Vaccinia Venus: qHTS for Stage-Specific Inhibitors of Vaccinia Orthopoxvirus: Venus Reporter Primary qHTS | Vaccinia virus Venus reporter expression, fluorescence | Potency, µM (titrated, usually from 36.5 µM), usual class: inhibitors | 330,000 tested, 0.46% active; calls by dose curve; tested in A549 cells; further: nearly all actives have a fitted effect of over 30% in size
Sm TGR block: qHTS Assay for the Inhibitors of Schistosoma Mansoni Peroxiredoxins; Schistosoma mansoni thioredoxin glutathione reductase (TGR), Q962Y6; purified TGR, DTNB reduction, TNB absorbance 405 nm; Potency, µM (series often up to 114 µM), hits mostly inhibitors; 360,000 tested, 3% active; further: nearly all actives have a fitted effect of over 60% in size
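First, TGR (20 nM dispensed) and NADPH were mixed with compound. Second, a 15 min room-temperature incubation followed. Third, further NADPH and then DTNB were added to start the reaction. Finally, TNB absorbance was monitored kinetically.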
HCV inh: qHTS Assay for Inhibitors of Hepatitis C Virus (HCV). Huh7.5.1 HCVcc-Cre infection, luciferase reporter, 44 h. Potency, µM (series often up to 41.8 µM), hits mostly inhibitors. 340,000 tested, 3.4% active
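Infectious HCV cell culture screen: compound-treated cells (1,000/well, pre-plated 4 h) are infected with HCVcc-Cre at roughly 0.5 moi and grown 44 h. Infection is quantified by luciferase signal after 15 min substrate incubation at room temperature.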
VACV mCherry inh: qHTS for Stage-Specific Inhibitors of Vaccinia Orthopoxvirus: mCherry Reporter Primary qHTS. Vaccinia virus mCherry reporter infection, fluorescence. 310,000 tested, 0.63% active. Potency, µM (series often up to 36.5 µM), hits mostly inhibitors; calls by dose curve; tested in A549 cells; further: nearly all actives have a fitted effect of over 35% in size
Hits are given with their value; n = inactive; u = inconclusive; x = not tested or not shown; + = active, no number; [ ] = dose if it differs, or a comment. Unless noted, the call rests on the fitted dose curve; in most records, active means well fitted curve in the direction sought with a large enough effect; inconclusive means small, poorly fitted or top-dose-only effect, or another doubt; inactive means no such curve, though single readings can be large; an effect the other way counts as inactive or inconclusive.

SMILES	FMDV antiviral	HCMV inh	Vaccinia Venus	Sm TGR block	HCV inh	VACV mCherry inh
CN(C)CC(C)(C)CNC(=S)Nc1ccc(S(=O)(=O)N2CCOCC2)cc1	n	-76.0	n	n	n	n
O=C(Nc1ccc2c(c1)OCCO2)c1cccc(Cl)c1	n	n	n	n	n	n
Cc1ccc(-c2nc(CS(=O)(=O)CC(=O)N3CCc4ccccc4C3)c(C)o2)cc1	u	n	n	25µM	u	u
COc1ccc(CCN=C(N)C(C)c2ccccc2)cc1OC (stereo not given)	n	n	n	n	n	n
CCOc1ccc(Oc2nc(Nc3ccc(C)cc3)nc(N(C)C)n2)nn1	u	n	n	n	11µM	n
Cc1ccc(Oc2nc(-c3ccccc3)ncc2S(=O)(=O)c2ccc(C)cc2)cc1	n	n	n	n	5.6µM	x
CC(C)(C)c1cc(/C=N/NC(=O)Cc2nc3ccccc3[nH]2)cc(C(C)(C)C)c1O	n	-78.6	n	u	n	x
Cc1cc(C)c(S(=O)(=O)Nc2ccc(O)cc2)c(C)c1	n	n	x	n[11.4 µM]	n	x
Cc1cc(C(=O)NNC(=O)C(C)(C)Oc2ccc(Cl)cc2)c(C)o1	n	n	x	x	n	x
COC1CCN(Cc2c(C(=O)N3CCc4ccccc4C3)nc3ccc(Cl)cn23)CC1	n	n	n	n	n	n
CS(=O)(=O)Nc1cccc(-c2cc(NCc3ccccc3)ncn2)c1	n	x	x	x	x	x
CCOC(=O)C(NCc1ccc2c(c1)OCO2)(NC(=O)c1ccccc1)C(F)(F)F (stereo not given)	n	-61.2	n	n	n	n
COc1ccc(-c2cc(NC=O)c3ncc(-c4cc(OC)c(OC)c(OC)c4)n3c2)cc1	n	-81	u	x	x	u
Cn1c(=O)[nH]c(=O)c2c1nc(NCc1ccccc1)n2CC(O)c1ccccc1 (stereo not given)	n	n	n	n	n	x
CCN1C(=O)N(CC)C(=O)C2(Cc3ccccc3N3CCN(c4ccccc4)CC32)C1=O (stereo not given)	n	n	x	45µM	n	x
O=C(C[n+]1cc(-c2ccccc2)n2c1CCCCC2)c1ccc(Br)cc1	u	n	n	x	u	n
COc1ccccc1OCC(=O)NCc1ccco1	n	n	x	n	n	x
Cc1ccc(S(=O)(=O)C(CNS(=O)(=O)c2cc(F)ccc2F)c2cccs2)cc1 (stereo not given)	n	u	n	u	x	n
O=C(COc1ccc(Cl)cc1)N1N=C(c2cccs2)CC1c1ccco1 (stereo not given)	n	n	n	x	u	u
Cc1ccc(-n2ncc(C(=O)Nc3cc(Cl)cc(Cl)c3)c2C2CCNCC2)cc1C	u	-99	x	n	13µM	x
Cc1nn2c(=O)cc(COC(=O)c3ccc(NC(=O)COc4ccccc4F)cc3)nc2s1	10µM	n	n	n	x	n
O=C(C[C@H]1C[C@H](C(=O)N2CCCCC2)[C@@]2(CCc3ccccc3)c3[nH]c4ccc(Cl)cc4c3CCN2C1=O)NCCCn1ccnc1	u	n	11µM	x	25µM	n
Cc1ccc(/C=N/NC(=O)c2c[nH]c3ccccc23)s1	n	-72	u	n	n	u
Cc1ccccc1NC(=O)c1ccc(F)c(S(=O)(=O)N2CCc3ccccc3C2)c1	n	n	n	n	x	n
Cc1cc(Cl)ccc1NC(=S)NCCc1ccc(Cl)cc1	n	-83.1	n	n	u	u
SMILES	FMDV antiviral	HCMV inh	Vaccinia Venus	Sm TGR block	HCV inh	VACV mCherry inh
O=C(Cc1ccc(Cl)cc1)Nc1ccc(N2CCCC2)cc1	n	n	n	n	n	x
COc1cccc(C(=O)NNC(=O)C2CCCO2)c1 (stereo not given)	n	n	n	n	n	n
CCNc1nc(-c2sc(NC(=O)C(C)(C)C)nc2C)c(-n2cc(-c3ccccc3)nn2)s1	u	-70	u	x	x	u
CCOC(=O)N1CCN(C(=O)CSCc2nc(-c3ccccc3F)oc2C)CC1	n	-80	x	n	u	x
COc1ccccc1/C=N/NC(=S)Nc1cccnc1	n	n	n	n	u	n
Cc1cccc(N(C)C(=S)Oc2ccc3ccccc3c2)c1	n	-60.6	n	n	n[8.37 µM]	n
O=C(CSc1nc2ccc(Cl)cc2[nH]1)NCc1ccco1	n	n	n	14µM	n	n
CC(Oc1ccccc1F)c1nnc(SCC(=O)Nc2ccc(N3CCOCC3)cc2)o1 (stereo not given)	n	n	n	n	n	n
C/C(=N\N=C(N)N)c1cc(Cl)ccc1Cl	n	n	n	x	u	n
